Holding throughout (conditions): 10 µM; exposure time: 3 h pre-incubation + 3 h imaging
The test system of assay [1] is Danio rerio larvae (5 dpf). Nature of the assay: startle (activity period 16 minus period 15, 20-s interval sound) minus DMSO control (percentage points); higher = stronger startle response than DMSO larvae. In outline: (§1)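 Behavioural measures are expressed in percentage points as the treated group mean minus the control group mean. Groups held 48 larvae and the control held 844. Wild-type zebrafish larvae at 5 dpf received compounds at 10 µM final for 3 h before imaging and throughout 3 h of imaging at 28.5 °C, with frames every 6 s tracked by Z-LaP Tracker. Detections with probability below 0.5 and larvae moving less than 1% of the time were excluded.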

The test system of assay [2] is Danio rerio larvae (5 dpf). The assay can be described thus: combined optomotor response (time in upper well half, down vs up moving lines, periods 7-14) minus DMSO control (percentage points); higher = stronger optomotor response than DMSO larvae.
Assay [3] deals with Danio rerio larvae (5 dpf). The assay can be described thus: combined upward orientation toward moving lines (periods 7-14) minus DMSO control (percentage points); higher = more orientation with moving lines than DMSO larvae. In outline: as §1
In assay [4] the test system is Danio rerio larvae (5 dpf). The assay can be described thus: 1-h baseline activity (% time moving, periods 1-6) minus DMSO control (percentage points); higher = more locomotor activity than DMSO larvae. In outline:
as §1

For assay [5], the system named is Danio rerio larvae (5 dpf). The assay can be described thus: habituation (activity change first vs second 5 min of 1-s interval sound, period 17) minus DMSO control (percentage points); higher = larger habituation measure than DMSO larvae. In outline:
as §1

For assay [6], the system named is Danio rerio larvae (5 dpf). Nature of the assay: excitability (activity period 17 minus period 16, 1-s interval sound) minus DMSO control (percentage points); higher = more acoustic excitability than DMSO larvae. In outline: as §1

Molecules are shown by their SMILES. Structures can show the parent of a compound that is named as a salt.

Take `CCCCC(=O)N(Cc1ccc(-c2ccccc2-c2nnn[nH]2)cc1)[C@H](C(=O)O)C(C)C` [Valsartan]: in assay [1], the startle worked out at 0.232. Moreover, in assay [2], the combined optomotor response was 7.07.
Regarding `CC(C)n1c(/C=C/C(O)CC(O)CC(=O)O)c(-c2ccc(F)cc2)c2ccccc21` (stereo not given) [Fluvastatin sodium], the startle in assay [1] came to 3.68. Moreover, the “combined upward orientation toward moving lines” value in assay [3] was 1.58. In addition, in assay [2], the combined optomotor response was -0.348.
For `Cc1nc(Nc2ncc(C(=O)Nc3c(C)cccc3Cl)s2)cc(N2CCN(CCO)CC2)n1` [Dasatinib], the 1-h baseline activity in assay [4] is -12.5. Besides, the “combined upward orientation toward moving lines” value in assay [3] is -11. The combined optomotor response in assay [2] was -2.04.
`Nc1nc2c(ncn2COCCO)c(=O)[nH]1` [Acyclovir]: in assay [3], the “combined upward orientation toward moving lines” value was 0.15.
In the case of `CCCCC1=NC2(CCCC2)C(=O)N1Cc1ccc(-c2ccccc2-c2nnn[nH]2)cc1` [Irbesartan], the startle in assay [1] turned out to be 3.4. The combined optomotor response in assay [2] was -4.91.
With `CC#C[C@]1(O)CC[C@H]2[C@@H]3CCC4=CC(=O)CCC4=C3[C@@H](c3ccc(N(C)C)cc3)C[C@@]21C` [Mifepristone], the 1-h baseline activity in assay [4] was -3.83. In assay [5], the habituation is -3.13. Besides, the combined optomotor response in assay [2] turned out to be 8.07.
In the case of `CCC(=O)O[C@]1(C(=O)SCF)[C@H](C)C[C@H]2[C@@H]3C[C@H](F)C4=CC(=O)C=C[C@]4(C)[C@@]3(F)[C@@H](O)C[C@@]21C` [Fluticasone propionate], in assay [6], the excitability turned out to be 3.16. The combined optomotor response in assay [2] turned out to be 2.4.
On to `NS(=O)(=O)c1cc(C(=O)O)c(NCc2ccco2)cc1Cl` [Furosemide], for which the excitability in assay [6] was -1.6.
`Nc1nc(Cl)nc2c1ncn2[C@@H]1O[C@H](CO)[C@@H](O)[C@@H]1F` [Clofarabine]: the habituation in assay [5] is -1.06. Also, the combined optomotor response in assay [2] is 4.66.
For the compound `COc1ccc([C@@H]2Sc3ccccc3N(CCN(C)C)C(=O)[C@@H]2OC(C)=O)cc1` [Diltiazem hydrochloride], the habituation in assay [5] is -0.219. Besides, the combined optomotor response in assay [2] came out at 1.37.
With `COc1c(C)c2c(c(O)c1C/C=C(\C)CCC(=O)OCCN1CCOCC1)C(=O)OC2` [Mycophenolate mofetil], the 1-h baseline activity in assay [4] is -3.96. Moreover, the combined optomotor response in assay [2] worked out at 12.9.
For the compound `CCOC(=O)[C@H](CCc1ccccc1)N[C@@H](C)C(=O)N1[C@H](C(=O)O)C[C@@H]2CCC[C@@H]21` [Ramipril], in assay [6], the excitability was determined as 6.38. Moreover, the combined optomotor response in assay [2] amounted to 3.49.
As to `Cc1ccccc1C(=O)Nc1ccc(C(=O)N2CCCC(O)c3cc(Cl)ccc32)c(C)c1` (stereo not given) [Tolvaptan], the 1-h baseline activity in assay [4] worked out at 0.214. For the same compound, the excitability in assay [6] was determined as 8.2. Moreover, the combined optomotor response in assay [2] turned out to be 4.13.
As to `C#C[C@]1(O)CC[C@H]2[C@@H]3CCC4=CC(=O)CC[C@@H]4[C@H]3CC[C@@]21CC` [Levonorgestrel], the habituation in assay [5] was -7.5. The combined optomotor response in assay [2] turned out to be 6.62.
For `CCOC(=O)N1CCC(=C2c3ccc(Cl)cc3CCc3cccnc32)CC1` [Loratidine], the habituation in assay [5] is -7.35.
Take `Cc1cc(C2CCCCC2)n(O)c(=O)c1` [Ciclopirox]: the 1-h baseline activity in assay [4] is -1.84. Moreover, in assay [2], the combined optomotor response was 5.45.
For the compound `Brc1c(NC2=NCCN2)ccc2nccnc12`, in assay [6], the excitability is 6.71. In addition, the combined optomotor response in assay [2] is 5.01.
For `CC(C)c1nc(CN(C)C(=O)N[C@H](C(=O)N[C@@H](Cc2ccccc2)C[C@H](O)[C@H](Cc2ccccc2)NC(=O)OCc2cncs2)C(C)C)cs1` [Ritonavir], the habituation in assay [5] was -0.524. Moreover, the combined optomotor response in assay [2] came to 3.14.
For `COC(=O)C1=C(C)NC(C)=C(C(=O)OC(C)C)C1c1cccc2nonc12` (stereo not given) [Isradipine], in assay [6], the excitability came to 15.3. Further, the habituation in assay [5] was -15.1. In addition, the combined optomotor response in assay [2] was -14.7.
For the compound `CC1=Nc2ccc(Cl)cc2S(=O)(=O)N1` [Diazoxide], the excitability in assay [6] is 3.88. In addition, the combined optomotor response in assay [2] was determined as 2.18.
`COc1cc2nc(N3CCN(C(=O)C4COc5ccccc5O4)CC3)nc(N)c2cc1OC` (stereo not given) [Doxazosin mesylate]: the 1-h baseline activity in assay [4] is -6.93. For the same compound, the combined optomotor response in assay [2] was -3.96.
In the case of `COc1ccccc1OCCNCC(O)COc1cccc2[nH]c3ccccc3c12` (stereo not given) [Carvedilol], the excitability in assay [6] stood at 22.5. Also, the combined optomotor response in assay [2] is -1.8.
In the case of `O=c1[nH]c(=O)n([C@H]2C[C@H](O)[C@@H](CO)O2)cc1C(F)(F)F` [Trifluorothymidine], the habituation in assay [5] stood at 6.83. The combined optomotor response in assay [2] worked out at 5.31.
As for `Cc1ccc(-c2cc(C(F)(F)F)nn2-c2ccc(S(N)(=O)=O)cc2)cc1` [Celecoxib], the excitability in assay [6] turned out to be 4.91. Further, the habituation in assay [5] is -9.16. For the same compound, the combined optomotor response in assay [2] was 0.0816.
With `O=C(NCC1CCCCN1)c1cc(OCC(F)(F)F)ccc1OCC(F)(F)F` (stereo not given) [Flecainide acetate], in assay [5], the habituation worked out at 0.225. Moreover, the combined optomotor response in assay [2] amounted to 2.85.
As for `Nc1nc2[nH]cc(CCc3ccc(C(=O)N[C@@H](CCC(=O)O)C(=O)O)cc3)c2c(=O)[nH]1` [Pemetrexed], the 1-h baseline activity in assay [4] is -1.52. Moreover, in assay [2], the combined optomotor response was 1.31.
Turning to `CC(=O)NC[C@H]1CN(c2ccc(N3CCOCC3)c(F)c2)C(=O)O1` [Linezolid], the 1-h baseline activity in assay [4] stood at 3.05. The excitability in assay [6] turned out to be 6.87. For the same compound, the habituation in assay [5] was -3.73. In addition, in assay [2], the combined optomotor response was found to be 6.27.
Turning to `C[C@@H](O[C@H]1OCCN(Cc2n[nH]c(=O)[nH]2)[C@H]1c1ccc(F)cc1)c1cc(C(F)(F)F)cc(C(F)(F)F)c1` [Aprepitant], the excitability in assay [6] stood at 8.09. For the same compound, the combined optomotor response in assay [2] was determined as 4.63.
For the compound `COCCCOc1cc(C[C@@H](C[C@H](N)[C@@H](O)C[C@H](C(=O)NCC(C)(C)C(N)=O)C(C)C)C(C)C)ccc1OC` [Aliskiren hemifumarate], the excitability in assay [6] was found to be 12.7. Moreover, the combined optomotor response in assay [2] stood at 1.73.
As to `NS(=O)(=O)Cc1noc2ccccc12` [Zonisamide], in assay [4], the 1-h baseline activity was found to be 2.49. The excitability in assay [6] amounted to 4.75. Besides, in assay [2], the combined optomotor response was 7.
Turning to `CN1CCC[C@@H]1CCO[C@](C)(c1ccccc1)c1ccc(Cl)cc1` [Clemastine fumarate], in assay [4], the 1-h baseline activity stood at 1.06. Further, the combined optomotor response in assay [2] is 7.99.
For the compound `CCOc1ccccc1OCCN[C@H](C)Cc1ccc(OC)c(S(N)(=O)=O)c1` [Tamsulosin hydrochloride], in assay [6], the excitability came to 16.7. For the same compound, the combined optomotor response in assay [2] stood at 4.93.
For the compound `Nc1ncn([C@H]2C[C@H](O)[C@@H](CO)O2)c(=O)n1` [Decitabine], the 1-h baseline activity in assay [4] amounted to 1.07. Further, in assay [2], the combined optomotor response stood at 3.77.
On to `CC1CNc2c(cccc2S(=O)(=O)N[C@@H](CCCNC(=N)N)C(=O)N2CC[C@@H](C)C[C@@H]2C(=O)O)C1` (stereo not given in full) [Argatroban], for which the excitability in assay [6] is 0.775. Also, the combined optomotor response in assay [2] turned out to be 3.86.
Consider `Cn1cnc([N+](=O)[O-])c1Sc1ncnc2[nH]cnc12` [Azathioprine], for which the habituation in assay [5] was -3.52. In assay [2], the combined optomotor response was determined as 2.29.
Regarding `N#Cc1ccc(C(c2ccc(C#N)cc2)n2cncn2)cc1` [Letrozole], the habituation in assay [5] is 3.66. Further, the combined optomotor response in assay [2] is -0.923.
On to `CCCCCCCCc1ccc(CCC(N)(CO)CO)cc1`, for which the 1-h baseline activity in assay [4] is -21.1. Moreover, the combined optomotor response in assay [2] is -4.85.
`CN/C(=N\CCSCc1nc[nH]c1C)NC#N` [Cimetidine]: in assay [4], the 1-h baseline activity worked out at 0.11. Further, the habituation in assay [5] came to 5.23. The combined optomotor response in assay [2] is 0.13.
For the compound `C=CC(=O)N1CCC[C@@H](n2nc(-c3ccc(Oc4ccccc4)cc3)c3c(N)ncnc32)C1` [Ibrutinib], in assay [5], the habituation is -7.32.
In the case of `Cc1nc(-c2ccc(OCC(C)C)c(C#N)c2)sc1C(=O)O` [Febuxostat], the habituation in assay [5] was -3.37.

For the origin of these results see the supplement of paper PMC9950053.
